Source: PubChem BioAssay (NCI)
Compounds without any hit were thinned out: in the full panel of roughly 83,000, 20% have a hit.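 Single-concentration screen, 48 h exposure, 96-well plates. Endpoint: percent growth. Below 10 = active.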 Activity calls are given as the source filed them.

Legend:
Experiment in all cases: NCI-60 one-dose screen, 48 h (100 = growth as untreated, 0 = no growth, -100 = all killed)
[1] = test system: DU-145 prostate; conditions: 10 µM unless noted
[2] = test system: K-562 leukemia; conditions: 10 µM unless noted
[3] = test system: MALME-3M melanoma; conditions: 10 µM unless noted
[4] = test system: MDA-MB-231 breast; conditions: 10 µM unless noted
[5] = test system: RXF 393 renal; conditions: 10 µM unless noted
[6] = test system: SF-268 CNS; conditions: 10 µM unless noted
[7] = test system: SF-295 CNS; conditions: 10 µM unless noted
[8] = test system: SF-539 CNS; conditions: 10 µM unless noted
[9] = test system: UACC-257 melanoma; conditions: 10 µM
[10] = test system: M14 melanoma; conditions: 10 µM unless noted
[11] = test system: HCT-15 colon; conditions: 10 µM unless noted
[12] = test system: HT29 colon; conditions: 10 µM unless noted
[13] = test system: SNB-19 CNS; conditions: 10 µM unless noted
[14] = test system: U251 CNS; conditions: 10 µM unless noted
[15] = test system: SK-MEL-5 melanoma; conditions: 10 µM unless noted
[16] = test system: UACC-62 melanoma; conditions: 10 µM unless noted
[17] = test system: LOX IMVI melanoma; conditions: 10 µM unless noted
[18] = test system: SK-MEL-28 melanoma; conditions: 10 µM unless noted
[19] = test system: SNB-75 CNS; conditions: 10 µM unless noted
[20] = test system: PC-3 prostate; conditions: 10 µM unless noted

Measured: growth

NS(=O)(=O)c1ccc(Nc2nc(N/N=C/c3ccc([N+](=O)[O-])cc3)nc(Nc3ccccc3)n2)cc1
active: [5] -5.96% | [8] -36.3% | [17] -20.6%
inactive: [1] 43.6% | [2] 20.3% | [3] 36.9% | [4] 45.8% | [6] 26.9% | [7] 57.1% | [9] 82.5% | [10] 13.3% | [11] 86.5% | [12] 24.6% | [13] 20.4% | [14] 18.2% | [15] 32.3% | [16] 45.1% | [18] 35.2%

CC(=O)c1ccc(NC(=O)COc2ccc(C3SCC(=O)N3c3ccc(Br)cc3)cc2)cc1 (configuration not stated)
inactive: [1] 104% | [2] 90.8% | [3] 107% | [4] 90.6% | [5] 99.3% | [6] 103% | [7] 98% | [8] 99.2% | [9] 102% | [10] 99.9% | [11] 98.4% | [19] 100% | [13] 95.2% | [14] 100% | [20] 91.6% | [15] 96.4% | [16] 79.5% | [17] 92.1% | [18] 104%

Oc1ccccc1-c1nnc(SCc2ccc(O)c3ncccc23)o1
inactive: [1] 29.6% | [2] 19.8% | [3] 30.3% | [4] 60.6% | [5] 29.4% | [6] 34.1% | [7] 15.3% | [8] 37% | [9] 25.2% | [10] 27.4% | [11] 16.3% | [12] 102% | [13] 29.1% | [14] 23.6% | [17] 39.1% | [18] 51.2%
active: [15] -4.08%

Oc1ccc(CSc2nnc(-c3ccc(Br)cc3)o2)c2cccnc12
inactive: [1] 40.2% | [2] 15.2% | [3] 58.5% | [4] 51.4% | [5] 60.9% | [6] 31.3% | [7] 11.3% | [8] 28.4% | [9] 29.7% | [10] 31.5% | [11] 10.7% | [13] 20% | [14] 12.5% | [20] 23% | [15] 12% | [16] 27.3% | [17] 20.3% | [18] 32.8%

Clc1ccc(-c2nc3ccc(/C(=N\N=C\c4ccccc4)c4ccccc4)cc3[nH]2)cc1
inactive: [1] 92.5% | [2] 53.6% | [3] 97.6% | [4] 95.8% | [5] 90.1% | [6] 92.5% | [7] 80.7% | [8] 92.7% | [9] 101% | [10] 77.4% | [11] 72% | [19] 113% | [13] 93.8% | [14] 88.4% | [20] 62.2% | [15] 86.7% | [16] 88.8% | [17] 84.6% | [18] 90.6%

O=C(/C=C1\C=CN(CCCCCCF)c2ccccc21)n1ccc2ccccc21
inactive: [1] 109% | [2] 91.2% | [3] 91.6% | [4] 84.4% | [5] 121% | [6] 99.7% | [7] 94.6% | [8] 99.3% | [9] 103% | [10] 92% | [11] 101% | [13] 97.1% | [14] 98.9% | [20] 84.7% | [15] 94.4% | [16] 76% | [17] 101% | [18] 106%

O=C(Nc1ccccc1)Nc1nc2ccc([N+](=O)[O-])cc2s1
inactive: [1] 14.7% | [6] 13.4% | [10] 13% | [13] 13.9% | [18] 20.2%
active: [2] 5.58% | [3] -10.8% | [4] -5.6% | [5] -21.6% | [7] 2.83% | [8] 9.38% | [9] -8.53% | [11] 8.64% | [14] 6.41% | [15] -46.5% | [16] 1.73%

NC(=O)N1N=C(c2cc3ccccc3oc2=O)CC1c1cn(-c2ccccc2)nc1-c1ccc(Cl)cc1 (configuration not stated)
inactive: [1] 56.6% | [2] 27.4% | [3] 69.6% | [4] 54.3% | [5] 88.2% | [6] 54.5% | [7] 19.6% | [8] 42.8% | [9] 59.5% | [10] 43.9% | [11] 19.4% | [13] 45% | [14] 30.5% | [20] 25.9% | [15] 19.5% | [16] 38.7% | [17] 20.3% | [18] 60.1%

O=S(=O)(Nc1ccc(-n2cnc3cc(-c4ccc(O)cc4)ccc32)cc1)C1CC1
inactive: [1] 95.3% | [2] 59.8% | [3] 98.5% | [4] 84.3% | [6] 83.3% | [7] 90.1% | [8] 71.8% | [9] 98.2% | [10] 96.6% | [11] 85.1% | [12] 98.9% | [19] 51.3% | [13] 83.6% | [14] 74.6% | [20] 83.4% | [15] 88% | [16] 73.8% | [17] 116% | [18] 94.2%

Cc1cccc(NC(c2cc3cccc4ccc5cccc2c5c43)c2nnnn2C(C)(C)C)c1C (configuration not stated)
inactive: [1] 104% | [2] 96.6% | [3] 92.9% | [4] 78.6% | [6] 91.1% | [7] 87.2% | [8] 86.5% | [9] 94% | [10] 94.4% | [11] 88.7% | [12] 82.1% | [19] 93.7% | [13] 91.1% | [14] 95.3% | [20] 77.5% | [15] 97.4% | [16] 62.3% | [17] 80.2% | [18] 102%

COc1ccccc1N1CCN(C2=NN=C(c3cccc(Cl)c3)c3ccccc3C2)CC1
inactive: [3] 44.9% | [6] 22.6% | [7] 19.3% | [9] 56.3% | [11] 15.8% | [19] 19.7% | [13] 41.2% | [14] 20.7% | [20] 23.5% | [16] 31.6% | [17] 24.8% | [18] 60.7%
active: [1] 2.18% | [2] 3.9% | [4] -3.39% | [8] -11.6% | [10] 6.83% | [12] -3.52% | [15] -6.03%

Cc1cc(O)c2c(c1)C(=O)C(c1c(C)cc3c(c1O)C(=O)C=CC3=O)=CC2=O
active: [3] -15.2%
inactive: [1] 72.8% | [2] 15.4% | [4] 62.8% | [5] 20.2% | [6] 96.8% | [7] 107% | [8] 108% | [10] 93.1% | [11] 46.5% | [12] 65.3% | [19] 92.3% | [13] 99.9% | [14] 94% | [20] 82.9% | [15] 102% | [16] 61.5% | [17] 61.3% | [18] 71.2%

CC[C@H](C)[C@H]1NC(=O)[C@@H]([C@H](O)C(C)C)NC(=O)[C@@H](C)N(C)C(=O)[C@H](C)N(C)C(=O)[C@H](CC(C)C)NC(=O)[C@H](CC(C)C)N(C)C(=O)[C@H](C)N(C)C1=O
active: [1] 1.83% | [2] 7.23% | [3] 3.72% | [4] 8.22% | [5] -17.8% | [6] 4.57% | [7] -4.82% | [8] -12.6% | [10] -18.2% | [11] 1.74% | [12] 3.09% | [13] 5.15% | [14] 1.21% | [20] 5.5% | [15] -12.4% | [16] -3.83% | [17] -1.35% | [18] -9.11%
inactive: [19] 11.2%

O=c1c2c(O)cccc2oc2c3c(cc(O)c12)O[C@H]1OC=C[C@@H]31
inactive: [1] 98% | [2] 96.2% | [3] 95.2% | [4] 83.2% | [5] 99.1% | [6] 94.7% | [7] 89.5% | [8] 98.4% | [10] 101% | [11] 87.8% | [12] 88.9% | [13] 96.8% | [14] 92.9% | [15] 81.1% | [16] 81% | [17] 87.4% | [18] 108%

Cn1c2ccccc2c2c3c(c4c5ccc(Br)cc5oc4c21)C(=O)N(O)C3=O
inactive: [1] 86.1% | [2] 61.7% | [3] 113% | [4] 94.5% | [6] 78.6% | [7] 53.4% | [8] 96.2% | [9] 94.2% | [10] 89.3% | [11] 74.6% | [12] 86.6% | [19] 54.3% | [13] 69.5% | [14] 60.5% | [20] 65.8% | [15] 75.6% | [16] 49.2% | [18] 105%
active: [17] -88.8%

CC(=O)NC(C)(C)C(=O)N1CCC[C@H]1C(=O)NC(C)(C)C(=O)N[C@@H](C)C(=O)NC(C)(C)C(=O)N[C@@H](C)C(=O)N[C@@H](CCC(N)=O)C(=O)NC(C)(C)C(=O)N[C@H](C(=O)NC(C)(C)C(=O)NCC(=O)N[C@@H](CC(C)C)C(=O)NC(C)(C)C(=O)N1CCC[C@H]1C(=O)N[C@H](C(=O)NC(C)(C)C(=O)NC(C)(C)C(=O)N[C@@H](CCC(N)=O)C(=O)N[C@@H](CCC(N)=O)C(=O)N[C@H](CO)Cc1ccccc1)C(C)C)C(C)C
inactive: [1] 62.9% [4.25 µM] | [2] 42.8% [4.25 µM] | [3] 57.1% [4.25 µM] | [4] 77.7% [4.25 µM] | [5] 82.7% [4.25 µM] | [6] 64.3% [4.25 µM] | [7] 55.1% [4.25 µM] | [8] 62.2% [4.25 µM] | [10] 68.5% [4.25 µM] | [11] 101% [4.25 µM] | [12] 71% [4.25 µM] | [19] 33.4% [4.25 µM] | [13] 52.5% [4.25 µM] | [14] 62.3% [4.25 µM] | [15] 38.2% [4.25 µM] | [16] 95.8% [4.25 µM] | [17] 84.3% [4.25 µM] | [18] 65.3% [4.25 µM]
